The source of these data is the OligoGym collection.
Also: reference of the scale not given here.

The first assay has as its target TC2N. Briefly: pooled miR-30 sensor sort-seq; sequence = guide strand. The settings on record: shRNA.
The sequence TTACTGTCTCTTTCCACTGGTT returned a sensor-assay potency score (higher = more potent) of -0.545. Turning to TTAAATCACAAACCGATCCATA, the sensor-assay potency score (higher = more potent) was -0.989. In the case of TTAATAGCAAATACAAACGTTT, the sensor-assay potency score (higher = more potent) was -0.542. With TTTAATAGCAAATACAAACGTT, the sensor-assay potency score (higher = more potent) was -0.37. The sequence TGAACTGGAAAGTTCTACCTTT gave a sensor-assay potency score (higher = more potent) of 0.507. On to TAAAACTGTGATCCAGATCTGT, for which the sensor-assay potency score (higher = more potent) was -0.0159. The sequence TTACTGTCTGTGTCTCTTGTTG registered a sensor-assay potency score (higher = more potent) of -0.31.

With TTATAAATCAACTCTCCCGAGC, the sensor-assay potency score (higher = more potent) was -0.579. Same read-out and setting: to TAGCATTTTGACTATTTGGGAC belongs -0.206. As for TTTCTTCTTACAGAGCTTCGAC, the sensor-assay potency score (higher = more potent) is -0.277. The sequence TTACTGTCTTCACTTATCCAAA yielded a sensor-assay potency score (higher = more potent) of -1.52.

The next assay concerns the target TCEA3. Described as above. The conditions noted are these: shRNA.
In turn, TTCCGGTACTTCATGTCCGTGC had a sensor-assay potency score (higher = more potent) of 0.146. In turn, ATAGGTGCAGTTCTTCTTCTTG yielded a sensor-assay potency score (higher = more potent) of -0.625.

The sequence TTGGTAGATATGATCTTCGATT showed a sensor-assay potency score (higher = more potent) of -0.766. Same read-out and setting: as for TCTTGTCACAGTTGACTCCATA, the figure is -0.75; as for TACTTCATGTCCGTGCTCTTGA, 0.446; as for TTCTTCTTCTTGCATTTGCTGC, -0.856. TCTGATGCCATCTTGTCACAGT: the sensor-assay potency score (higher = more potent) is -0.177. TTAACAGCAACTCCAATCCTGG had a sensor-assay potency score (higher = more potent) of -0.797. As for ATTAACAGCAACTCCAATCCTG, the sensor-assay potency score (higher = more potent) stood at 0.388. In turn, TCGATTTCTGATGCCATCTTGT yielded a sensor-assay potency score (higher = more potent) of -0.388. Same read-out and setting: as for TTCTTCTTGCATTTGCTGCACT, the figure is -0.468; as for TTGAGGTTGCTTATGCGGCTGC, -0.208.

The target in the next assay is TCEAL1. Described as above. The settings on record: shRNA.
As to TTTTCATCTCTTCTAGCTCATC, the sensor-assay potency score (higher = more potent) was -1.39. On the same count and under the same terms, to TGTATCATCTCCTCATTGCTTA belongs 0.297.

The sequence TTCGGGAGAGTGCTCCACCGGA returned a sensor-assay potency score (higher = more potent) of -1.49.

Take TTTGTTTCTTACTCTTTTCATC: the sensor-assay potency score (higher = more potent) was -1.09. On to TTATGTTTTCCTACTCCACAAG, for which the sensor-assay potency score (higher = more potent) is -1.15. In turn, ATTATCATCAGTTTGTTTCTTA displayed a sensor-assay potency score (higher = more potent) of 0.834.

TTCTAGCTCATCTGCTGCCTGT displayed a sensor-assay potency score (higher = more potent) of -0.542. ATCAGTTTGTTTCTTACTCTTT displayed a sensor-assay potency score (higher = more potent) of -0.801. AAAGCTTCCTTCTTCAAGCTTA had a sensor-assay potency score (higher = more potent) of 0.373. Regarding TAAATTGCGGGCGAGAACGAGC, the sensor-assay potency score (higher = more potent) was -1.13. TCATCTCTTCTAGCTCATCTGC registered a sensor-assay potency score (higher = more potent) of -1.12. The same measure, in the same setting: to TTACTCTTTTCATCTCTTCTAG belongs -0.0336.

A further assay deals with TCEANC2. Described as above. The conditions noted are these: shRNA.
TTGATTTTAACACTTCCCTGGA yielded a sensor-assay potency score (higher = more potent) of 0.232. TTCTACAACCACAACTCTCTTC: the sensor-assay potency score (higher = more potent) was -0.1.

Regarding TACAACCACAACTCTCTTCAGA, the sensor-assay potency score (higher = more potent) is -0.694. The sequence TTGAGTTTCAGTTACCTGCAGG came in with a sensor-assay potency score (higher = more potent) of -0.555.

Consider TTTTCTTCTTTAATTCTTGTAA, for which the sensor-assay potency score (higher = more potent) is -0.255.
